# Compound activity (PubChem BioAssay)
# This is a sample that favours compounds with a hit; in the whole collection about 3.2% have one here.
# TRb SRC2 PPI = TRbeta-SRC2 interaction inhibition; P10828; TRbeta-SRC2 peptide binding, fluorescence polarization; receptor liganded with 1 µM T3; Potency, µM (top dose mostly 106 µM), without a hit: at the top dose activity change, negative = inhibition, most hits filed as inhibitors; 280,000 compounds, 0.065% hits;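 further: plate controls were bound peptide for no effect and peptide without receptor for full effect; nearly all actives have a fitted effect of over 50% in size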
# Target sequence (P10828 whole entry, looked up): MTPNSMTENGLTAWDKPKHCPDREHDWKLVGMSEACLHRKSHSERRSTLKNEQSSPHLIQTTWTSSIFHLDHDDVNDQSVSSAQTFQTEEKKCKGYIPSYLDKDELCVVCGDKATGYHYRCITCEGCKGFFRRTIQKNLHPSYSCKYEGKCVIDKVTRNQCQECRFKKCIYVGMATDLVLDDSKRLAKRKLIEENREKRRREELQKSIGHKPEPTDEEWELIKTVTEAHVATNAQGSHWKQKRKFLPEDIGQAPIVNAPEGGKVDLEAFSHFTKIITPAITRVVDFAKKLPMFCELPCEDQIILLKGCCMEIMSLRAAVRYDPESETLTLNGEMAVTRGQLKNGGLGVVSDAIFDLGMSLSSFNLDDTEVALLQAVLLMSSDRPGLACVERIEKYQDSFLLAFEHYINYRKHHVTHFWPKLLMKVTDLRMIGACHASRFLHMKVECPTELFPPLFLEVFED
#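 Binding of a 20-amino-acid Texas Red SRC2 peptide (20 nM) to TRb ligand-binding domain (0.6 uM) with agonist T3 at 1 uM was followed by fluorescence polarization after a 5 hr room-temperature incubation.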
# Tau fibril FP = tau fibrillization inhibition (FP). K18 P301L tau heparin fibrillization, Alexa594 FP, 6 h. Potency, µM (series often up to 57.7 µM), for the others: at the highest dose activity, negative = inhibition, most hits filed as inhibitors. 280,000 compounds, 0.39% hits. AID 1468; further: nearly all actives have a fitted effect of over 55% in size
# Target sequence (P10636 561-689 P618L limits assumed): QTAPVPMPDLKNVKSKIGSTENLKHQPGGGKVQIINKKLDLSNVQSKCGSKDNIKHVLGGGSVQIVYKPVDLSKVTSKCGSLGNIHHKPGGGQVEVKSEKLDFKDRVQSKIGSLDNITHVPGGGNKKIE
#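 Compound effects on tau fibrillization are measured by Alexa 594 fluorescence polarization (ex 555, em 632 nm). K18 P301L tau is used at 15 uM with 0.24 uM labeled tracer, and 20 uM heparin induces aggregation over 6 hr at 37 C.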
# Tau ThT inhib = inhibitors of human tau fibril formation, thioflavin T binding. P10636. recombinant tau K18 P301L, heparin-induced fibrillization, ThT fluorescence. Potency, µM (highest dose often 57.4 µM), inactives show at the highest dose activity, negative = inhibition, most hits filed as inhibitors. 270,000 compounds, 2.1% hits. AID 1460; further: nearly all actives have a fitted effect of over 55% in size
#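 Heparin-induced (20 uM) aggregation of recombinant human K18 P301L tau, 15 uM unlabeled with 0.24 uM labeled, pH 7 acetate buffer, 6 hr at 37 C with compound. Fibrils quantified by 30 uM ThT fluorescence after 1 hr ambient incubation.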
# RGS12 GoLoco inh = blocks human Gai1 binding to RGS12 GoLoco peptide, red readout | 230,000 compounds, 0.44% hits | Potency, µM (titrated, usually from 61.6 µM), inactives show top-dose activity, negative = inhibition, actives largely listed as inhibitors | P63096 | Gai1:RGS12 GoLoco peptide FP, rhodamine, 10 min | AID 880; active means well fitted inhibition curve with a large enough effect, not every such curve was filed as active; inactive means no such curve, though single readings can be large or run the other way; further: nearly all actives have a fitted effect of over 30% in size
# TR SRC2 fluor cs = Texas Red fluorescence interference in TRb-SRC2 counter-screen; TRb/SRC2 Texas Red total fluorescence interference; Potency, µM (doses to about 106 µM), without a hit: at the top dose fluorescence change, negative = quenching; 280,000 compounds, 0.29% hits; active means well fitted curve in either direction with a large enough effect; inconclusive means small, poorly fitted or top-dose-only effect
#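 Human TRb ligand-binding domain at 0.6 uM with 20 nM Texas Red SRC2 peptide in Tris buffer containing 1 uM T3 and 5% DMSO, incubated with compound 5 h at ambient temperature. Total fluorescence (555/632 nm) calculated as parallel + 2 × perpendicular.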
# Tau fluor counter = counter-screen for tau fibril formation inhibitors; tau K18 P301L Alexa594 fluorescence, heparin fibrillization; Potency, µM (highest dose often 57.7 µM), inactives show top-dose activity change, negative = decrease; 280,000 compounds, 0.93% hits; AID 1463; further: nearly all actives have a fitted effect of over 55% in size
#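 Human tau K18 P301L (15 uM unlabeled, 0.24 uM Alexa 594-labeled) in 100 mM sodium acetate pH 7 with 20 uM heparin, 6 hr at 37 C. ThT 30 uM added, 1 hr ambient; Alexa 594 FP and total fluorescence read at 555/632 nm.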
# Active calls of the source: *; ? = inconclusive; / = not tested or not shown; [ ] = another dose, or the depositor's remark. Unless noted, the call rests on the fitted dose curve; in most records, active means well fitted curve in the direction sought with a large enough effect; inconclusive means small, poorly fitted or top-dose-only effect, or another doubt; inactive means no such curve, though single readings can be large; an effect the other way counts as inactive or inconclusive. Unless noted, on the % scale 0 is the no-effect control and ±100 the full control effect; potency means the concentration at half of the fitted maximal effect.
SMILES,TRb SRC2 PPI,Tau fibril FP,Tau ThT inhib,RGS12 GoLoco inh,TR SRC2 fluor cs,Tau fluor counter
COc1cc2c(cc1OC)C(c1c[nH]c3ccccc13)NCC2 (stereo unspecified),3%,-2%,-9%,6%,-1%,-18%
CCOC(=O)c1cccc(NC(=O)Cn2c(=O)c3cccn3c3ccccc32)c1,6%,13µM*,?,/,8%,?
Cn1cccc1/C=C1\SC(=S)N(CC(=O)O)C1=O,-8%,-3%,11µM*,-6%,-5%,0%
Cc1ccc(-n2c(C)cc(/C=N/Nc3ccc([N+](=O)[O-])cn3)c2C)cc1,-1%,6%,2µM*,3.5µM*,1%,?
O=C(Nc1ccc(OCC(F)(F)C(F)F)cc1)c1ccncc1,2%,5%,-14%,-2%,-4%,-12%
CC(C)=CCn1cnc2c1C(NOCc1ccccc1)=NCN2,12%,2%,-1%,5%,-2%,-2%
Cc1nc(N)sc1-c1csc(NCc2ccccc2)n1,2%,?,20µM*,160%,0%,?
FC(F)(F)c1cnc(/C=C/Nc2ccccc2Cl)c(Cl)c1,0%,3%,-16%,3%,-4%,-8%
CCCn1c(-c2ccc(F)cc2)nc2c(NCCCN3CCOCC3)nc(C)nc21,6%,-7%,2%,-1%,-1%,-7%
CC(=O)OCCNc1cc(N2CCN(C)CC2)c2noc3c2c1C(=O)c1ccccc1-3,45µM*,?,28µM*,218%,50µM*[fluorescent],?
COc1ccc(NC(=O)Nc2cc(C)ccc2OC)cc1,6%,9%,?,-5%,0%,?
CC1(C)OC(C(O)(c2cc(F)c(F)c(F)c2)c2cc(F)c(F)c(F)c2)C(C(O)(c2cc(F)c(F)c(F)c2)c2cc(F)c(F)c(F)c2)O1 (stereo unspecified),5%[11.2 µM],-8%[11.6 µM],-5%[11.5 µM],/,-2%[11.2 µM],-21%[11.6 µM]
CN(C)c1ccc(NC(=O)Nc2cccc(Cl)c2)cc1,-11%,10%,13µM*,-12%,-3%,14µM*[quencher]
CC(C)(C)OC(=O)N1CCCC1C(=O)NC1COC2CC(n3ccc(=O)[nH]c3=O)OC12 (stereo unspecified),4%,/,/,/,-1%,/
C=C1C(=O)C=C2CN(C(=O)c3ccccc3)[C@@](Cc3ccc(OC)cc3)(C(=O)OC)[C@@H]12,-5%,?,?,3%,-4%,-8%
OCC1=C[C@@H](O)[C@@H]2C=CO[C@@H](OC3O[C@H](CO)[C@@H](O)[C@H](O)[C@H]3O)[C@H]12 (stereo partly specified),-3%,/,/,/,-4%,/
CCN(CCO)c1ccc(N=Nc2cc(C)[nH]n2)cc1,6%,12%,10µM*,18%,-3%,-15%
Cn1cc(C(=O)N/N=C/c2ccc(Br)c([N+](=O)[O-])c2)c2ccccc21,-2%,?,/,1%,-2%,14µM*[quencher]
Nc1ccc(S(N)(=O)=O)cc1,5%,-3%,-2%,3%,-1%,-8%
CC(=C\c1ccccc1)/C=C1/SC(=S)N(C(C(=O)O)C(C)C)C1=O (stereo unspecified),-14%,-10%,25µM*,0%,-1%,-13%
Cn1cccc1/C=C1\CCC/C(=C\c2cccn2C)C1=O,9%,8%,5µM*,80%,-1%,?
Cc1cccnc1NC(=S)NC(=O)/C=C/c1ccco1,14%,?,28µM*,31%,?,-27%
COc1ccc(OC)c(NC(=O)Nc2ccc(Cl)cc2)c1,-5%,21%,?,-2%,-2%,14µM*[quencher]
COc1cc(NC(=O)c2cc3c(Cl)nc4ccccc4c3s2)cc(OC)c1OC,-5%,8%,?,8%,-2%,8.9µM*[quencher]
Nc1nc(Sc2ccc([N+](=O)[O-])c3nonc23)c2[nH]cnc2n1,/,/,/,1.6µM*,/,/
SMILES,TRb SRC2 PPI,Tau fibril FP,Tau ThT inhib,RGS12 GoLoco inh,TR SRC2 fluor cs,Tau fluor counter
COc1ccc(-c2nc3cnc(N4CCOCC4)nc3n(CCc3ccccc3)c2=O)cc1,/,/,/,5%,/,/
COc1ccccc1CNc1nc(-c2ccc(N(C)C)cc2)nc2ccccc12,-2%,?,16µM*,-37%,6%,11µM*[quencher]
CCCCCCC(=O)Cc1cc(OC)c(OC)cc1/C=C(/C(C)=O)C(=O)OC,7%[11.2 µM],6%[11.6 µM],-7%[11.5 µM],/,0%[11.2 µM],0%[11.6 µM]
CSc1nncc(/C(C)=N\Nc2ccccc2)n1,-1%,-3%,2.8µM*,-8%,1%,-8%
COc1ccc(C(=O)C2CCCN(C(=O)CCc3scnc3C)C2)c(C)c1 (stereo unspecified),?,-49%,28µM*,3%,-5%,-30%
COn1c2c(c3c4nonc4ccc31)CCCC2,?,?,14µM*,-1%,-3%,?
CCOc1ccc(C(=O)/C=C/Nc2ccc(S(=O)(=O)Nc3onc(C)c3C)cc2)cc1,5%,6%,4%,-5%,-2%,6%
O=C1NC(=S)S/C1=C\c1coc2ccc(O)cc2c1=O,19%,-2%,1.1µM*,40%,-25%,-26%
Cc1cc2n(n1)C(c1cn(-c3ccccc3)nc1C)Nc1ccccc1-2 (stereo unspecified),3%,-9%,-7%,4%,-1%,-19%
COc1ccc(Cl)cc1Nc1nc2ccc(C(=O)c3ccccc3)cc2n2cnnc12,-3%,1%,-8%,/,-2%,-20%
O=C(NNc1c2ccccc2nc2ccccc12)c1ccccc1O,4%[53 µM],-1%,2.2µM*,27%,-14%[53 µM],6.3µM*[quencher]
CCc1ccccc1NC(=O)N1CCOc2ccccc21,0%,-3%,2%,/,0.0089µM*[quencher],-1%
C[C@H](C(=O)OCO/N=[N+](\[O-])N1CCCC1)c1cccc2ccccc12,6%,/,/,/,-7%,/
O=C(O)CN1C(=O)/C(=C/c2ccc(SCc3ccccc3)o2)SC1=S,6%,-8%,13µM*,115%,-9%,-11%
CCCn1c(=N)n(CC(=O)OCC)c2ccccc21,6%,-4%,12%,4%,-6%,6%
COc1cc(/C=C(/C#N)c2nc3ccccc3[nH]2)ccc1Oc1ncccc1[N+](=O)[O-],-7%,9%,?,4%,-12%,?
COc1ccc(NCC(=O)Nc2ccc(C#N)cc2)cc1Cl,-13%,?,?,13%,-1%,14µM*[quencher]
O=c1c2ccccc2c2ccccc2c(=O)n1-c1cc2c3ccccc3ccc2c2ccccc12,/,/,/,4%[14.2 µM],/,/
Cc1ccc(-c2c(C)n3c4c(=O)n(C)c(=O)n(C)c4nc3n2-c2cccc(O)c2)cc1,-6%,-7%,?,/,11µM*[quencher],?
COc1ccc(N=Cc2cc(Cc3ccccc3Cl)cc([N+](=O)[O-])c2O)cc1OC,-6%,?,10µM*,-63%,-7%,-29%
